Among the data in PubChem BioAssay (Tox21) are Potency and outcome values, retold here.

Records with an inconclusive call do not appear. Entries that show only a call come without a potency. The source made the active and inactive calls. Unless noted, the call rests on the fitted dose curve; in most records, active means well fitted curve in the direction sought with a large enough effect in the repeat runs; inconclusive means weak or mixed curves; inactive means no such curve, though single readings can be large; an effect the other way counts as inactive or inconclusive.

Test [1] can be described thus: qHTS assay to identify small molecule agonists of the AP-1 signaling pathway - cell viability counter screen (AID 1159525; calls by dose curve; further: nearly all actives have a fitted effect of over 55% in size). The essentials:
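AP-1-bla ME-180 cells in Opti-MEM with 0.5% dialyzed FBS, compound exposure 5 h at 37 C in 15-point titration. Viability read in the same wells as ATP content by CellTiter-Glo luminescence, normalised to tetra-n-octylammonium bromide and DMSO controls.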
(In general: In qHTS, concentration-response curves come from the screen itself.)

The nature of test [2]: qHTS RealTime-Glo MT Cell Viability Assay in HepG2 cells - 40 hour (AID 1224870). Further: nearly all actives have a fitted effect of over 50% in size. The essentials:
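HepG2 cells (600/well) mixed with RealTime-Glo MT reagent, settled 5 h at 37 C/5% CO2 before compound addition. Nonlytic NanoLuc luminescence from viable-cell prosubstrate reduction read repeatedly during 40 h treatment at 37 C.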

The nature of test [3]: A CellTox Green Cytotoxicity Assay to monitor cytotoxicity in HEK293 cells - 40 hour (AID 1224871). Further: potency means the concentration at half of the fitted maximal effect; nearly all actives have a fitted effect of over 45% in size. A digest of the protocol:
(§1)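 Cytotoxicity was tracked continuously in HEK293 cells by a DNA-binding dye excluded from viable cells. Compounds were transferred in DMSO 5 h after seeding; fluorescence was recorded at intervals up to 40 h.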

A short description of test [4]: qHTS RealTime-Glo MT Cell Viability Assay in HEK293 cells - 40 hour (AID 1224874). Further: potency means the concentration at half of the fitted maximal effect; nearly all actives have a fitted effect of over 50% in size. The conditions noted are these: RealTime-Glo luminescence; max response: stronger effect = lower value. The essentials:
(§2)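 Nonlytic bioluminescent viability monitoring. HEK293 at 600 cells/well with reagent; 5 h settle; compound transfer by pintool; plates held at 37 C and read at set time points.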

Test [5] is described as follows: A CellTox Green Cytotoxicity Assay to monitor cytotoxicity in HepG2 cells - 16 hour (AID 1224876). Further: nearly all actives have a fitted effect of over 45% in size. A digest of the protocol: (§3)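 Real-time, homogeneous cytotoxicity readout: dead-cell DNA staining by CellTox Green in HepG2 monolayers, fluorescence measured at timed intervals up to 40 h of continuous compound exposure.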
The nature of test [6]: qHTS RealTime-Glo MT Cell Viability Assay in HepG2 cells - 32 hour (AID 1224877). Further: nearly all actives have a fitted effect of over 55% in size. A digest of the protocol:
(§4)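 HepG2 cells (600/well) were dispensed with RealTime-Glo reagents, incubated 5 h at 37 °C, then treated with compounds in DMSO for up to 40 h. Nonlytic NanoLuc luminescence reflecting viable cells was read at each stated time point.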

Test [7] in a line: qHTS RealTime-Glo MT Cell Viability Assay in HEK293 cells - 0 hour (AID 1224880). Further: top concentration of the series differs between compounds; nearly all actives have a fitted effect of over 45% in size. The essentials:
as §2

Test [8] in a line: A CellTox Green Cytotoxicity Assay to monitor cytotoxicity in HEK293 cells - 16 hour (AID 1224888). Further: nearly all actives have a fitted effect of over 35% in size. Further: potency means the concentration at half of the fitted maximal effect. The essentials: as §1
Test [9] in a line: qHTS RealTime-Glo MT Cell Viability Assay in HepG2 cells - 0 hour (AID 1224889). Further: nearly all actives have a fitted effect of over 50% in size. A digest of the protocol:
as §4

Test [10] in a line: A CellTox Green Cytotoxicity Assay to monitor cytotoxicity in HepG2 cells - 8 hour (AID 1224890). Further: nearly all actives have a fitted effect of over 45% in size. A digest of the protocol: as §3
Test [11] in a line: qHTS assay to identify small molecule antagonists of the estrogen receptor alpha (ER-alpha) signaling pathway using the BG1 cell line in the presence of 0.1 nM 17-beta-estradiol - cell viability counter screen (AID 1259241). Further: nearly all actives have a fitted effect of over 40% in size. The essentials:
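VM7Luc4E2, 4,000 cells/well, phenol red-free medium + 10% charcoal-stripped FBS; 24 hr plating; cpd + 0.1 nM E2 final, 22 hr 37C/5% CO2; CellTiter-Fluor 30 min, fluorescence.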

The nature of test [12]: qHTS assay to identify small molecule antagonists of the androgen receptor (AR) signaling pathway using the MDA cell line in the presence of 0.5 nM R1881 - cell viability counter screen (AID 1259242). Further: nearly all actives have a fitted effect of over 45% in size. The essentials: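 Cytotoxicity toward MDA-kb2 cells is measured by CellTiter-Fluor live-cell protease fluorescence after 16 hr compound exposure at 37C in the presence of 0.5 nM R1881 stimulator.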

The nature of test [13]: qHTS assay to identify small molecule antagonists of the sonic hedgehog signaling (Shh) pathway (AID 1259369; calls by dose curve; further: nearly all actives have a fitted effect of over 45% in size; further: potency means the concentration at half of the fitted maximal effect). A digest of the protocol: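 Inhibition of Shh signalling is measured as reduced Gli1-response-element firefly luciferase output in an NIH/3T3-derived stable reporter clone stimulated with conditioned medium for 24hr.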
For test [14], the target named is Cytochrome P450 1A2 (Homo sapiens) (UniProt P05177). The test is described as follows: Cytochrome P450 Family 1 Subfamily A Member 2 (CYP1A2) small molecule antagonists: luciferase reporter qHTS assay (AID 1671199). Further: nearly all actives have a fitted effect of over 50% in size. Further: potency means the concentration at half of the fitted maximal effect. A digest of the protocol: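 Inhibition of CYP1A2 conversion of proluciferin to luciferin, detected by luminescence. Reaction run 1 h at room temperature with NADPH regeneration after brief compound preincubation.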
A general note: In a reporter assay the amount or activity of a reporter protein is the signal.

The nature of test [15]: qHTS assay for small molecule agonists of the p53 signaling pathway (AID 651631; calls by dose curve; further: nearly all actives have a fitted effect of over 15% in size; further: potency means the concentration at half of the fitted maximal effect). The essentials: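 Read-out is beta-lactamase FRET fluorescence measured 2 h after substrate addition at room temperature, in HCT-116 cells with a p53 response element-driven reporter exposed to compounds for 16 h at 37 °C.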
Test [16] addresses Nuclear receptor subfamily 1 group I member 3 (Homo sapiens) (UniProt Q14994). In words: qHTS assay to identify small molecule antagonists of the constitutive androstane receptor (CAR) signaling pathway (AID 1224838). Further: nearly all actives have a fitted effect of over 40% in size. The essentials:
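Compounds were titrated across 15 concentrations onto HepG2 cells double-stably expressing hCAR and a CYP2B6-2.2kb reporter, together with 50 nM CITCO (final). After 24 h at 37 C, luciferase activity was measured by luminescence.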

The nature of test [17]: qHTS assay to identify small molecule HDAC inhibitors - cell viability counter screen (AID 1259365). The essentials:
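Luminescence from CellTiter-Glo, developed 30min at room temperature, reports viability of wild-type HCT-116 cells treated 2hr with compounds at 37 C and 5% CO2 after overnight plating.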

Test [18] concerns the target Voltage-gated inwardly rectifying potassium channel KCNH2 (Homo sapiens) (UniProt Q12809). In words: Human Ether-a-go-go-Related Gene (hERG) channel small molecule antagonists: fluorescence cell-based qHTS assay (AID 1671200). A digest of the protocol:
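Channel function was assessed by thallium flux. Cells seeded the previous day and kept at 37 C took up FluxOR II dye over 1 h in the dark at room temperature, then sat another 10 min before stimulation.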

Test [19] is described as follows: qHTS assay to identify small molecule agonists of the estrogen related receptor signaling pathway with the pleiotropic PPARgamma coactivator (PGC) (AID 1224823). A digest of the protocol: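 Cell-based luciferase assay in the NTP-supplied PGC/ERR line, 2,000 cells/well; 18 h compound exposure at 37 C, luminescence after One-Glo.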

Sequence of Cytochrome P450 1A2 (Homo sapiens) (P05177 whole entry, looked up): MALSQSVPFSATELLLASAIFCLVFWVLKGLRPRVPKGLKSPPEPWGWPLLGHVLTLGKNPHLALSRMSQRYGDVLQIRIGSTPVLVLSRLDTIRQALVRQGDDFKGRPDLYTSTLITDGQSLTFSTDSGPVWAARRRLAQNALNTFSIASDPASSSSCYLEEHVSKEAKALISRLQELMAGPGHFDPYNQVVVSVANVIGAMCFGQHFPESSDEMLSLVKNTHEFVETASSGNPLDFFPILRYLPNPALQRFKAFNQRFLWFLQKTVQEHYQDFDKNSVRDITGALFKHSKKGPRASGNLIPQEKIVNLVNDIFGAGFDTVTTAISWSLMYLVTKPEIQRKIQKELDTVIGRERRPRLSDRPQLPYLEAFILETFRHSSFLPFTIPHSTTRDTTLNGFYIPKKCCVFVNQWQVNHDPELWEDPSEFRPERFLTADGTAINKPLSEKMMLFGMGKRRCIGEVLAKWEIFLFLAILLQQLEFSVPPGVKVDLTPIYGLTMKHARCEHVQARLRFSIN
Sequence of Nuclear receptor subfamily 1 group I member 3 (Homo sapiens) (Q14994 whole entry, looked up): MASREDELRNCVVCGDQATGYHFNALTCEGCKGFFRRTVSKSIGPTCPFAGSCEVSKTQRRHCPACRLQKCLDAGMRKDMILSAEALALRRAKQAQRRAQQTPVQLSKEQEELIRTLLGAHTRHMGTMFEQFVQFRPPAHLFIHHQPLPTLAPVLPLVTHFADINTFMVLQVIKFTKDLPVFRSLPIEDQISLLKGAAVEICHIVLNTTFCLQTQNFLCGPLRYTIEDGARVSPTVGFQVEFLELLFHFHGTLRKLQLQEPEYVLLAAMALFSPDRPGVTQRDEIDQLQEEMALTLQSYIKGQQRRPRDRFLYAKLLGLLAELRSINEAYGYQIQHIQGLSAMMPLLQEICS
Sequence of Voltage-gated inwardly rectifying potassium channel KCNH2 (Homo sapiens) (Q12809 whole entry, looked up): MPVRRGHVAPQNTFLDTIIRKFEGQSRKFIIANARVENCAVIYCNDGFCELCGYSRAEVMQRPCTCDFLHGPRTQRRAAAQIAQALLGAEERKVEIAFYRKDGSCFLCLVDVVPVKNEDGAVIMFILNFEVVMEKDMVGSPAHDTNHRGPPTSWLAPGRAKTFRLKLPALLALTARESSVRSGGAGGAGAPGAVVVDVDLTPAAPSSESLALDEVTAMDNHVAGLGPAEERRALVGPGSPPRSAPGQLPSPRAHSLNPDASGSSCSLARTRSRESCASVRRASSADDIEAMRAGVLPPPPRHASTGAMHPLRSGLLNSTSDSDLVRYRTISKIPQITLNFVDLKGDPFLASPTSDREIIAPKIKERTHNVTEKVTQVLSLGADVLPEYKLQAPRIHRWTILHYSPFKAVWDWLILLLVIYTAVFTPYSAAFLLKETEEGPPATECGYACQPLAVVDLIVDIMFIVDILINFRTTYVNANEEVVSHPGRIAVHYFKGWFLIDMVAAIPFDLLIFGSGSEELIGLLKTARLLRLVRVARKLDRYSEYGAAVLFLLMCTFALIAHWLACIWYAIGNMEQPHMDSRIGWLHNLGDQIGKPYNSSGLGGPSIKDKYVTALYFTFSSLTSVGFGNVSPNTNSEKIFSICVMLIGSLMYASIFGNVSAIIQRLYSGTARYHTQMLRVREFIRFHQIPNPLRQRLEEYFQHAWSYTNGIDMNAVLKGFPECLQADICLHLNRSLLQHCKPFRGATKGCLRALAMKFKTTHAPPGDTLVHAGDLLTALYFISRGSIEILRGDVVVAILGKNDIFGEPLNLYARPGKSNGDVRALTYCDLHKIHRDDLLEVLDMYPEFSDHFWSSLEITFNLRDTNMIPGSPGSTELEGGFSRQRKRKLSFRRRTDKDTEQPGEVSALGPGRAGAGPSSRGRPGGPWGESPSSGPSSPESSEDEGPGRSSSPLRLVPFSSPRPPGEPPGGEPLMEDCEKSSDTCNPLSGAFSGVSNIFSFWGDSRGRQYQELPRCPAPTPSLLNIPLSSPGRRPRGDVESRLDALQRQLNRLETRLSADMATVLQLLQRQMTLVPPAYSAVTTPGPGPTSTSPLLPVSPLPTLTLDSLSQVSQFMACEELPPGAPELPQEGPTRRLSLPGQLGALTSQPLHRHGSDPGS

Consider `O=C(c1ccccc1)C(Cl)Cl`, for which the Potency result in test [1], in test [2], in test [5], in test [6], in test [8] and in test [9] was “inactive” each time. Besides, the Potency entry in test [10], in test [11] and in test [12] was “inactive” in each case. Besides, the Potency in [3] was 34.7 µM (active); in [4], 38.9 µM (active); in test [13] it was 30.6 µM (active); in test [14] it was 31.7 µM (active). In addition, the outcome in test [7] was inactive. Regarding `CCc1cccc(C)c1N`, the Potency entry in [15] is “inactive”. Turning to `c1ccncc1`, the Potency result in test [15] was “inactive”. The same measure, in the same setting: the result for `COc1ccccc1[N+](=O)[O-]` reads “inactive”. In the case of `Oc1c(Cl)ccc(Cl)c1Cl`, the Potency entry in test [16] is “inactive”.

`C=CC(=O)OCCCCCCCC(C)C`: the Potency result in test [15] is “inactive”. With `Clc1ccccc1-c1ccccc1Cl`, the Potency result in test [2], in test [5], in [6], in test [9], in test [10] and in test [11] was “inactive” in each case. The Potency entry in [12], in [13] and in test [14] was “inactive” in each case. Besides, the values for the Potency in test [3], in test [8] and in test [18] were 31.4 µM (active), 35.2 µM (active) and 27.9 µM (active), respectively. The molecule was called inactive in test [7] and in test [17]. On to `Brc1c2ccccc2cc2ccccc12`, for which, in test [15], the Potency was 61.8 µM (active). For the molecule `CC(CCl)OP(=O)(OC(C)CCl)OC(C)CCl` (stereo not drawn), the Potency entry in test [15] was “inactive”. Still for that read-out and setting: for `Nc1ccc(Cl)cc1Cl` the value was “inactive”; for `C=CCOC(=O)c1ccccc1C(=O)OCC=C`, “inactive”. `CCc1cccc(CC)c1N`: the Potency entry in test [15] is “inactive”. The same measure, in the same setting: for `C=CC(=O)OCCCC` the value was “inactive”.

Consider `Cc1cccc([N+](=O)[O-])c1C`, for which the Potency result in test [15] was “inactive”. On to `C[C@@]12C(=O)OC(=O)[C@]1(C)C1CCC2O1`, for which, in [15], the Potency was 1.6 µM (active). For the molecule `c1cc(OCC2CO2)cc(OCC2CO2)c1` (stereo not drawn), the Potency in test [15] was 21.5 µM (active). For `CC(C)(C)OCC1CO1` (stereo not drawn), the Potency result in [15] was “inactive”. For `Nc1cccc(C(F)(F)F)c1`, the Potency entry in test [15] was “inactive”. For the molecule `Cn1cnc(CCN)c1`, in test [19], the Potency entry is “inactive”. `O=C(Cc1ccc(Cl)c(Cl)c1)N1CCCCC1CN1CCCC1` (stereo not drawn): the Potency entry in test [19] was “inactive”.

For the molecule `CC(=O)NCCc1c[nH]c2ccccc12`, in [19], the Potency result was “inactive”. On to `CC(Cc1ccc(OCC(=O)O)cc1)NCC(O)c1cccc(Cl)c1` (stereo not drawn), for which the Potency entry in test [19] is “inactive”.

Regarding `CC(C)(O)[C@@H]1[C@H]2OC(=O)[C@@H]1[C@]1(O)C[C@H]3O[C@]34C(=O)O[C@H]2[C@]14C` (tested in a mixture with another compound), in test [19], the Potency result was “inactive”. On the same count and under the same terms, for `O=C(O)[C@@H]1CCN1` the value was “inactive”.

Consider `NC(=NCCC[C@H](N)C(=O)O)N[N+](=O)[O-]`, for which the Potency entry in [19] was “inactive”. Same read-out and setting: the result for `N[C@@H](Cn1oc(=O)[nH]c1=O)C(=O)O` reads “inactive”; that for `C=CCN1C[C@@H](C)N([C@H](c2ccc(C(=O)N(CC)CC)cc2)c2cccc(OC)c2)C[C@@H]1C`, “inactive”. `CCCN1CCO[C@@H]2c3cc(O)ccc3OC[C@H]21`: in [19], the Potency entry is “inactive”. `CCCN(CCC)[C@@H]1CCc2cccc(O)c2C1`: in test [19], the Potency entry is “inactive”. For `O=C1CCCN1CC#CCN1CCCC1`, the Potency result in test [19] is “inactive”.

For `NCC(O)c1cc(O)c(O)cc1F` (stereo not drawn), the Potency entry in [19] was “inactive”. On the same count and under the same terms, the result for `OCc1cnc[nH]1` reads “inactive”; that for `NC(N)=NOCCC(N)C(=O)O` (stereo not drawn), “inactive”.

`C=CCN1CCC23c4c5ccc(O)c4O[C@H]2C(=O)CC[C@@]3(O)C1C5` (stereo partly drawn): in test [19], the Potency entry was “inactive”.

With `Clc1ccc(N2CC3CCC(C2)N3)nn1`, the Potency entry in test [19] was “inactive”. As for `OC1CCCCC1N1CCC(c2ccccc2)CC1` (stereo not drawn), the Potency entry in test [19] was “inactive”. Take `CCCN(CCC)CCc1ccc(O)c(O)c1`: the Potency entry in [19] was “inactive”.
